Assay results taken from PubChem BioAssay (Tox21).
Values without a mark were called inactive. Records with an inconclusive call do not appear. Entries that show only a call come without a potency. The source made the active and inactive calls. Unless noted, calls come from the whole dose curve; as a rule, active = well fitted curve in the direction sought with a large enough effect in the repeat runs; inconclusive = weak or mixed curves; inactive = no such curve, though single readings can be large; an effect the other way counts as inactive or inconclusive.

How the values were obtained:
[1] = qHTS assay to identify small molecule antagonists of the sonic hedgehog signaling (Shh) pathway (AID 1259369; calls by dose curve; note: nearly all actives have a fitted effect of over 45% in size; note: potency is the fitted concentration of half-maximal effect)
Procedure, shortened: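 Gli1 transcriptional reporter (firefly Luc) in NIH/3T3 background, conditioned-medium activated. 24hr exposure, luminescence endpoint.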

[2] = target: Estrogen receptor beta (Homo sapiens) (UniProt Q92731); assay: qHTS assay to identify small molecule agonists of the estrogen receptor beta (ER-beta) signaling pathway (AID 1259377; active = well fitted activation curve with a large enough effect in the signal ratio in the repeat runs, not every such curve was filed as active; the % refers to the signal ratio; note: potency is the fitted concentration of half-maximal effect)
Sequence of Estrogen receptor beta (Homo sapiens) (Q92731 whole entry, looked up): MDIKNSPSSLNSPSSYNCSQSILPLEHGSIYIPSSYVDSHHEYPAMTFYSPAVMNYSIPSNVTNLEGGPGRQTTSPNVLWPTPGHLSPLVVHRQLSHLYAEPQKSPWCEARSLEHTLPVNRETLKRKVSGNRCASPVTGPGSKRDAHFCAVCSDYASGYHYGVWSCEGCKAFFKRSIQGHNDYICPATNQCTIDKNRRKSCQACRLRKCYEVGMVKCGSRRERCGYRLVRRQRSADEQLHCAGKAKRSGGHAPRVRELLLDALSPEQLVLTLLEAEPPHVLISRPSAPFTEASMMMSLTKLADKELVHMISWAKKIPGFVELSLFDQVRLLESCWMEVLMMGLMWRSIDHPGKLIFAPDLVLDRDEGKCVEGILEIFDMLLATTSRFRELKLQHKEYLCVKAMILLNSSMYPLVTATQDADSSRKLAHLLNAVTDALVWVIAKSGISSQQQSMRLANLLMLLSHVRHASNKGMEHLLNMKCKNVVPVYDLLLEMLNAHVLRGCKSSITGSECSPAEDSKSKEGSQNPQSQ
Procedure, shortened: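 Beta-lactamase reporter readout: fluorescence of LiveBLAzer B/G FRET substrate after 2 h at room temperature, following 16 h compound treatment of ER-beta-UAS-bla HEK293T cells at 37C in 2% charcoal-stripped FBS medium.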

[3] = qHTS assay to identify small molecule agonists of the androgen receptor (AR) signaling pathway in the presence of an antagonist - cell viability counter screen (AID 1259379); note: nearly all actives have a fitted effect of over 25% in size; note: potency is the fitted concentration of half-maximal effect
Procedure, shortened: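 Counter screen for cell viability run in parallel with the AR agonist-mode luciferase assay. MDA-kb2 cells were co-treated with nilutamide (3.0uM final) and compounds, then incubated 16 hr at 37C, and CellTiter-Fluor fluorescence was measured.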

[4] = qHTS assay to identify small molecule agonists of the estrogen receptor beta (ER-beta) signaling pathway - cell viability counter screen (AID 1259380); note: nearly all actives have a fitted effect of over 30% in size; note: potency is the fitted concentration of half-maximal effect
Procedure, shortened: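 In this qHTS counter screen, HEK293T cells carrying an ER-beta/UAS beta-lactamase reporter, grown in 2% charcoal-stripped FBS, received compound for 16 hr; ATP-based CellTiter-Glo luminescence was then read after 30 min at room temperature.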

[5] = qHTS assay to identify small molecule agonists or antagonists of the thyroid stimulating hormone receptor (TSHR) signaling pathway - wild type cell line counter screen (AID 1259384; calls by dose curve)
Procedure, shortened: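 Wild-type Hek293 cells, 800/well, 18 h at 37C, then compound with Ro20-1724 for 30 min RT. cAMP by HTRF (cAMP-d2/anti-cAMP cryptate), 1 h RT, fluorescence read. 15 concentrations, triplicates.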

[6] = qHTS assay to identify small molecule agonists of the estrogen receptor alpha (ER-alpha) signaling pathway in the presence of an antagonist - cell viability counter screen (AID 1259386);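 note: cells exposed to compounds for 22 h at 37 °C before the viability read; nearly all actives have a fitted effect of over 30% in size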; note: potency is the fitted concentration of half-maximal effect
Procedure, shortened: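 Steps: 5-day stripped-FBS culture; seed and incubate 24hr; add ICI-182,780 (10.0nM final); pin 15-point compound titration; incubate 22hr at 37C; add CellTiter-Fluor at 21hr; read fluorescence.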

[7] = target: Progesterone receptor (Homo sapiens) (UniProt P06401); assay: qHTS assay to identify small molecule agonists of the progesterone receptor (PR) signaling pathway (AID 1346784; calls by dose curve; note: nearly all actives have a fitted effect of over 30% in size)
Sequence of Progesterone receptor (Homo sapiens) (P06401 whole entry, looked up): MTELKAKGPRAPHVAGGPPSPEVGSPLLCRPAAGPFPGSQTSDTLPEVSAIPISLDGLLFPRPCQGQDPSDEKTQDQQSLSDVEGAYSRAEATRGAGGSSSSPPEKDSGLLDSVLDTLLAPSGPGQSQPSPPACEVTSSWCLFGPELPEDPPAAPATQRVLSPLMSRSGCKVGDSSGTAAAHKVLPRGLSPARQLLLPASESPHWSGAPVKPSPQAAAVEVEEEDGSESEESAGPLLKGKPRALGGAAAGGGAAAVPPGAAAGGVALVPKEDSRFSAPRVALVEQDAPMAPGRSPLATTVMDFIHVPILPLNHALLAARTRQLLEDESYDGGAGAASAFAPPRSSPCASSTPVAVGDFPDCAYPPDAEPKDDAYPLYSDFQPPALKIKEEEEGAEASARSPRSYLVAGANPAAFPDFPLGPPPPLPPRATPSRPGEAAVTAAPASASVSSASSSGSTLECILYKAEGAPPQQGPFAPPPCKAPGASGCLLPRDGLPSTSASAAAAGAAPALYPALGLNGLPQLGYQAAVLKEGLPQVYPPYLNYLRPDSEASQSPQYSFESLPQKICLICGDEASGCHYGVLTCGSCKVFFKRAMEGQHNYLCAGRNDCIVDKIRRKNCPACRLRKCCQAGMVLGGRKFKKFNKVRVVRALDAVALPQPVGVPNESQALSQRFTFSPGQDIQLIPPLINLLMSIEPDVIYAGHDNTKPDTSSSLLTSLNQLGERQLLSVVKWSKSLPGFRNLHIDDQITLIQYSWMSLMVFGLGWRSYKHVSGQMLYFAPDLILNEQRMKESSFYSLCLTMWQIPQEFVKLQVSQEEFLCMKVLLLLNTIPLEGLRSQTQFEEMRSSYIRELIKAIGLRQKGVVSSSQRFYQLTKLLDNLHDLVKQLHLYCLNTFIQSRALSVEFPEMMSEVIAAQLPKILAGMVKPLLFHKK
Procedure, shortened: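 HEK 293T PR-UAS-bla reporter cells, 2% charcoal-stripped FBS; 6 hr settle at 37C/5% CO2, compound (DMSO) 16 hr, LiveBLAzer B/G FRET substrate 2 hr RT, fluorescence intensity read.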

[8] = qHTS assay to identify small molecule antagonists of the progesterone receptor (PR) signaling pathway - cell viability counter screen (AID 1346798); note: series mostly up to about 92 µM; nearly all actives have a fitted effect of over 50% in size
Procedure, shortened: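 Luminescence readout (CellTiter-Glo, 30 min, RT) of viability in PR-UAS-bla HEK293T cells exposed to compound and R5020 agonist for 16 hr at 37C, 5% CO2; run in the same wells as the beta-lactamase reporter read.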

[9] = qHTS assay to identify small molecule agonists of the progesterone receptor (PR) signaling pathway - cell viability counter screen (AID 1346799; calls by dose curve; note: nearly all actives have a fitted effect of over 45% in size)
Procedure, shortened: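 HEK293T PR-UAS-bla, 3,000 cells/well, 2% charcoal-stripped FBS; 6 h settle, compound 16 h at 37C/5% CO2; LiveBLAzer 2 h RT, then CellTiter-Glo 30 min RT, luminescence read.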

[10] = qHTS assay to identify small molecule antagonists of the TGF-beta/Smad signaling pathway - cell viability counter screen (AID 1346824); note: nearly all actives have a fitted effect of over 50% in size; note: potency is the fitted concentration of half-maximal effect
Procedure, shortened: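 SBE-bla HEK 293T cells, incubated overnight, then compound plus 0.25 ng/mL TGF-beta1 (stock added) for 5 hr at 37 C. Viability was read in the same wells by CellTiter-Glo luminescence after 30 min at room temperature.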

[11] = qHTS assay to identify small molecule agonists of the TGF-beta/Smad signaling pathway - cell viability counter screen (AID 1346829); note: top concentration of the series differs between compounds; nearly all actives have a fitted effect of over 45% in size
Procedure, shortened: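 Same-well cytotoxicity: CellTiter-Glo added after the 2 hr room-temperature beta-lactamase substrate step, luminescence measured 30 min later; cells had 5 hr of compound at 37 C.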

[12] = qHTS assay to identify small molecule agonists of the TGF-beta/Smad signaling pathway (AID 1346859; active = well fitted activation curve with a large enough effect in the signal ratio in the repeat runs, not every such curve was filed as active; the % refers to the signal ratio; note: series mostly up to about 77 µM)
Procedure, shortened: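 Read-out: fluorescence at 460 and 530 nm (405 nm excitation) after a 2 hr room-temperature incubation with beta-lactamase FRET substrate. SBE-bla HEK 293T cells had been treated with test compounds for 5 hr at 37 C.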

[13] = target: Estrogen receptor (Homo sapiens) (UniProt P03372); assay: qHTS assay to identify small molecule agonists of the estrogen receptor alpha (ER-alpha) signaling pathway in the presence of an antagonist (AID 1259383; calls by dose curve; note: top concentration of the series differs between compounds; nearly all actives have a fitted effect of over 15% in size)
Sequence of Estrogen receptor (Homo sapiens) (P03372 whole entry, looked up): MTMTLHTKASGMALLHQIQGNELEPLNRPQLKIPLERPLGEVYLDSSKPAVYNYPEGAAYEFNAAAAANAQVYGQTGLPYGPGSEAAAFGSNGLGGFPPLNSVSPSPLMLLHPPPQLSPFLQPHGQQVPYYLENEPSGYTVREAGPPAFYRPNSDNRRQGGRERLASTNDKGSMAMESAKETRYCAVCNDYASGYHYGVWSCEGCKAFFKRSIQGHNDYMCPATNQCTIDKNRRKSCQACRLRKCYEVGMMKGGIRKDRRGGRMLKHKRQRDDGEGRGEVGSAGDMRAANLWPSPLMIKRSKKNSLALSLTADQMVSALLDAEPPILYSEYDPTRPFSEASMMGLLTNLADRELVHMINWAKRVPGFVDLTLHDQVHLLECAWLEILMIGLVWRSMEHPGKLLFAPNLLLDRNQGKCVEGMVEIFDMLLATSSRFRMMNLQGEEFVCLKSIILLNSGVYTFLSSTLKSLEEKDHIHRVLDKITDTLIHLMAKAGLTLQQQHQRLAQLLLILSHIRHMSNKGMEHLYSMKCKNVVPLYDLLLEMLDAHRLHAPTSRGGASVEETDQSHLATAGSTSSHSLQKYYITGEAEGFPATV
Procedure, shortened: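 ER-alpha agonism measured under antagonist challenge: 10.0nM ICI-182,780 (final) plus compound, 15 concentrations, 22hr, VM7Luc4E2 ERE-luciferase cells. Read by luminescence.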

[14] = target: Progesterone receptor (Homo sapiens) (UniProt P06401); assay: qHTS assay to identify small molecule antagonists of the progesterone receptor (PR) signaling pathway (AID 1346795; active = well fitted inhibition curve with a large enough effect in the signal ratio in the repeat runs, not every such curve was filed as active; the % refers to the signal ratio; note: potency is the fitted concentration of half-maximal effect)
Procedure, shortened: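 Beta-lactamase reporter, HEK293T PR-UAS-bla line; 2% charcoal-stripped FBS; 6 hr pre-incubation, 37C/5% CO2. Compound + R5020 1 nM final, 16 hr. LiveBLAzer B/G FRET substrate, 2 hr RT; fluorescence intensity read.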

[15] = target: Thyrotropin-releasing hormone receptor (Homo sapiens) (UniProt P34981); assay: qHTS assay to identify small molecule antagonists of the thyrotropin-releasing hormone receptor (TRHR) signaling pathway (AID 1346877; active = well fitted inhibition curve with a large enough effect in the repeat runs, not every such curve was filed as active; note: series mostly up to about 51 µM)
Sequence of Thyrotropin-releasing hormone receptor (Homo sapiens) (P34981 whole entry, looked up): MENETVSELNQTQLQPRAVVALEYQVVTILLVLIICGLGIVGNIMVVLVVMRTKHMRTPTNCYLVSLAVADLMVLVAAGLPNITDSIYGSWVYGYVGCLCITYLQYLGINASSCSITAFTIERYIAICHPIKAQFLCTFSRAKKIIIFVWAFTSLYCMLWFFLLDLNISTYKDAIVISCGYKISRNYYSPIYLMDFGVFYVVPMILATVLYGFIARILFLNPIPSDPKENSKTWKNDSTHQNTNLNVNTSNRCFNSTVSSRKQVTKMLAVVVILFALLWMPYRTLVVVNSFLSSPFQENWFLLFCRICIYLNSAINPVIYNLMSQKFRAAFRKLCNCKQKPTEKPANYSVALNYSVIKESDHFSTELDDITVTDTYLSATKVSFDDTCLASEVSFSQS
Procedure, shortened: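 Human TRHR in HEK293 cells; inhibition of the intracellular calcium rise triggered by 1 nM TRH was followed by fluorescence over 3 min. Compounds were run at 15 concentrations, three replicates each.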

[16] = target: Thyrotropin-releasing hormone receptor (Homo sapiens) (UniProt P34981); assay: qHTS assay to identify small molecule agonists of the thyrotropin-releasing hormone receptor (TRHR) signaling pathway (AID 1346891; calls by dose curve; note: potency is the fitted concentration of half-maximal effect;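 for activation: HEK293 cells expressing TRHR with calcium dye readout; series mostly up to about 58 µM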)
Procedure, shortened: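 HEK293/TRHR cells, 1500 per well, 18 h 37 °C; Ca dye 2 h 37 °C; pin-tool compound addition (agonist mode); kinetic fluorescence 3 min, 1 s reads; 15 concentrations, triplicate.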

[17] = target: Androgen receptor (Homo sapiens) (UniProt P10275); assay: qHTS assay to identify small molecule agonists of the androgen receptor (AR) signaling pathway in the presence of an antagonist (AID 1259381; calls by dose curve; note: nearly all actives have a fitted effect of over 15% in size)
Sequence of Androgen receptor (Homo sapiens) (P10275 whole entry, looked up): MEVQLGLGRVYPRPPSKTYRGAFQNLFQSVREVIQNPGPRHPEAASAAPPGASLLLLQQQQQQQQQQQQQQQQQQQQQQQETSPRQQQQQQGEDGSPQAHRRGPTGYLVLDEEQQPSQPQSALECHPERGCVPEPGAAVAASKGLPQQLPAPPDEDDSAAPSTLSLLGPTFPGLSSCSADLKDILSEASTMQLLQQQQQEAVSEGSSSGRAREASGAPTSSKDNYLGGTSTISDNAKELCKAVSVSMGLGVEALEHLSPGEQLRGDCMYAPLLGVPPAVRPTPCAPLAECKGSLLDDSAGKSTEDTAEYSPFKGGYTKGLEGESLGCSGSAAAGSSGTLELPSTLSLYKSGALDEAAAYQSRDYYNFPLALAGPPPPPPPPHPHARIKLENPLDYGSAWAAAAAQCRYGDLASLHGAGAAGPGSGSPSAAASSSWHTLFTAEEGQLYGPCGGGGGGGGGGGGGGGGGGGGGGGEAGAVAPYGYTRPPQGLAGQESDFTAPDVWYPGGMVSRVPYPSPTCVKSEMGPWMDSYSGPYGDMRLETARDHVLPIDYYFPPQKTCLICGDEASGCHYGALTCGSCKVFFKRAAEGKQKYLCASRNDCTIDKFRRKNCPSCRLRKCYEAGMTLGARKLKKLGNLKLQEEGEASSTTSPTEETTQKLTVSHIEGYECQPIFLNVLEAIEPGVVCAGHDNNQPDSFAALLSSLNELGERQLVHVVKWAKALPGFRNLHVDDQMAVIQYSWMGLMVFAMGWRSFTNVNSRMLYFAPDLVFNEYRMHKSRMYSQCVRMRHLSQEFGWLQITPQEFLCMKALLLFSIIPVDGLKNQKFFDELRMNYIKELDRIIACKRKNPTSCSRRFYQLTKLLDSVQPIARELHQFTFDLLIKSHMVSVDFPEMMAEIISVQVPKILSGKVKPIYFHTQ
Procedure, shortened: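 AR antagonist background: nilutamide 3.0uM final. Cell line: MDA-kb2, MMTV-driven luciferase, responsive to both AR and GR. Exposure 16hr, 37C, no CO2; ONE-Glo luminescence.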

[18] = target: Thyrotropin receptor (Homo sapiens) (UniProt P16473); assay: qHTS assay to identify small molecule antagonists of the thyroid stimulating hormone receptor (TSHR) signaling pathway (AID 1259385; calls by dose curve; note: nearly all actives have a fitted effect of over 20% in size; note: potency is the fitted concentration of half-maximal effect)
Sequence of Thyrotropin receptor (Homo sapiens) (P16473 whole entry, looked up): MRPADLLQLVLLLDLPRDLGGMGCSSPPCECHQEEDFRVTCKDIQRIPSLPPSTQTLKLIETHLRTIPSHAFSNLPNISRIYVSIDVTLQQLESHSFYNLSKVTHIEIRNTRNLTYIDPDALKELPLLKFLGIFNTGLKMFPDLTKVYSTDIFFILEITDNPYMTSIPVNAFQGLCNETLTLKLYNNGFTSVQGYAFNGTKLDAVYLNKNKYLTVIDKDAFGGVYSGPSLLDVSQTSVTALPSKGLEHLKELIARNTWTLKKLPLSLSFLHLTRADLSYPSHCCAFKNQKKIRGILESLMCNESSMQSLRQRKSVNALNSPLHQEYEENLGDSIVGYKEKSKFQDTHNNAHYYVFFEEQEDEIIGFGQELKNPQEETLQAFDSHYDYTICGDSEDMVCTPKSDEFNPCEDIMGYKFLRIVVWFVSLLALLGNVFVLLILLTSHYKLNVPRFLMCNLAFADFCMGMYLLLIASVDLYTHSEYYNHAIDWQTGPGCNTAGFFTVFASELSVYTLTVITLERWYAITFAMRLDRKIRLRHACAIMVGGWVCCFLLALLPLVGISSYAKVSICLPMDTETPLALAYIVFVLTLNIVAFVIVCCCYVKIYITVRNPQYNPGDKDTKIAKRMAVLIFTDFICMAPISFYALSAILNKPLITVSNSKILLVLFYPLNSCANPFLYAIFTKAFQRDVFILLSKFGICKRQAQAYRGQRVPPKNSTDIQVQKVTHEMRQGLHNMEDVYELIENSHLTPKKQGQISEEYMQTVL
Procedure, shortened: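 TSHR-HEK293 cells (800/well) plated 18 h, then compounds with Ro20-1724 and TSH at 1.5 ng/mL final, 30 min at room temperature. cAMP quantified by HTRF (cAMP-d2/anti-cAMP-cryptate, 1 h); 15 concentrations in triplicate.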

[19] = target: Estrogen receptor beta (Homo sapiens) (UniProt Q92731); assay: qHTS assay to identify small molecule antagonists of the estrogen receptor beta (ER-beta) signaling pathway (AID 1259378; active = well fitted inhibition curve with a large enough effect in the signal ratio in the repeat runs, not every such curve was filed as active; the % refers to the signal ratio)
Procedure, shortened: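 ER-beta-UAS-bla HEK293T cells in 2% charcoal-stripped FBS medium treated with compound plus 1nM final 17-beta-estradiol for 16 hr at 37C. Beta-lactamase reporter read by FRET substrate fluorescence after 2 hours at room temperature.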

[20] = qHTS assay to identify small molecule antagonists of the estrogen receptor beta (ER-beta) signaling pathway - cell viability counter screen (AID 1259382); note: series mostly up to about 92 µM; nearly all actives have a fitted effect of over 55% in size
Procedure, shortened: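 HEK293T ER-beta-UAS-bla, 2% charcoal-stripped FBS; compounds + 1nM E2 16 hr 37C; CellTiter-Glo luminescence, 30 min RT.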

SMILES | Potency [1] | Potency [2] | Potency [3] | Potency [4] | Potency [5] | Potency [6] | Potency [7] | Potency [8] | Potency [9] | Potency [10] | outcome [11] | Potency [12] | Potency [13] | Potency [14] | outcome [15] | Potency [16] | Potency [17] | Potency [18] | Potency [19] | Potency [20]
C#C[C@]1(O)CC[C@H]2[C@@H]3CCc4cc(OC5CCCC5)ccc4[C@H]3CC[C@@]21C | inactive | 6.68 µM (active) | inactive | 29.8 µM (active) | inactive | inactive | inactive | inactive | inactive | inactive | inactive | inactive |  |  |  |  |  |  |  | 
CCN(CC)c1ccc2c(-c3ccccc3C(=O)O)c3ccc(=[N+](CC)CC)cc-3oc2c1 | 34.4 µM (active) | inactive | 9.69 µM (active) | 8.63 µM (active) |  | 6.11 µM (active) |  | inactive |  | inactive | inactive | inactive | inactive | inactive | inactive | 34.7 µM (active) |  |  |  | 
CCCCCCCCCc1ccc(OCCOCCO)cc1 | 8.1 µM (active) | inactive | 5.74 µM (active) | 20.4 µM (active) | inactive | 22.8 µM (active) |  |  |  | 18.3 µM (active) |  | inactive |  | 12.8 µM (active) | inactive | inactive | inactive | 25.6 µM (active) |  | 
C=CC(=O)OCCOc1ccccc1 | 61.1 µM (active) | inactive | inactive |  | inactive | inactive | inactive | inactive | inactive | inactive | inactive | inactive |  | inactive | inactive | inactive |  | inactive | inactive | 
CN(C)CCN(Cc1ccccc1)c1ccccn1 | inactive | inactive | inactive |  | inactive | inactive |  |  |  | inactive | inactive | inactive | inactive |  | inactive | inactive |  | inactive | inactive | inactive
COc1cc2nc(N(C)CCCNC(=O)C3CCCO3)nc(N)c2cc1OC (stereo not drawn) | 13.3 µM (active) | inactive |  | inactive | inactive | 23.7 µM (active) | inactive |  |  | inactive | inactive | inactive | inactive | inactive |  | inactive |  | inactive | inactive | inactive
COc1ccc(-c2nc3ccc(C4=NNC(=O)CC4C)cc3[nH]2)cc1 (stereo not drawn) | 8.41 µM (active) | inactive | inactive | inactive | inactive | inactive | inactive |  |  | inactive | inactive | inactive | inactive |  | inactive | inactive | inactive |  |  | inactive
